Laboratory results as given in the OligoGym collection.

molecular target: ULK1; test: pooled miR-30 sensor sort-seq; sequence = guide strand; conditions: shRNA
Note: reference of the scale not given here.

Which sensor-assay potency score (higher = more potent) does the source give for TTGTACAGCTCATTCAGCCTGC here?
The sensor-assay potency score (higher = more potent) was 0.11.

For TTCTTCTTGTTAATGCACTTGA, which sensor-assay potency score (higher = more potent) is on record?
Its sensor-assay potency score (higher = more potent) is 0.0356.

ATCAAGAGAACATTCAACCAGG was tested. Which sensor-assay potency score (higher = more potent) did it give?
The sensor-assay potency score (higher = more potent) was -0.0767.

How did the sensor-assay potency score (higher = more potent) turn out when ATGTGTATGTACAAACACCAGG was run?
The sensor-assay potency score (higher = more potent) was -1.55.

TTTTTGTCTGTTATGTGGCGTG was tested. Which sensor-assay potency score (higher = more potent) did it give?
Its sensor-assay potency score (higher = more potent) is -0.361.

Which sensor-assay potency score (higher = more potent) does the source give for TTGAACAAAGAACTGCCTCTGC here?
The sensor-assay potency score (higher = more potent) was 1.01.

With TTGCTCTGGAGGTACCGCGCGA as the sequence, how does the sensor-assay potency score (higher = more potent) read?
Its sensor-assay potency score (higher = more potent) is -0.555.

TTGCGGGAGAACTCGAACTTGC was tested. Which sensor-assay potency score (higher = more potent) did it give?
The sensor-assay potency score (higher = more potent) was -0.945.

With TTGCAAAGAAAAACACACGTGT as the sequence, how does the sensor-assay potency score (higher = more potent) read?
The sensor-assay potency score (higher = more potent) was 0.333.

How did the sensor-assay potency score (higher = more potent) turn out when TTCTTCTCGTAGAACAGGCGCA was run?
Its sensor-assay potency score (higher = more potent) is -0.466.

TTCAGGTACAGCACCAGCTGTT was tested. Which sensor-assay potency score (higher = more potent) did it give?
Its sensor-assay potency score (higher = more potent) is -0.477.

How did the sensor-assay potency score (higher = more potent) turn out when TTGTTCTTCTCGTAGAACAGGC was run?
Its sensor-assay potency score (higher = more potent) is -0.479.

molecular target: UMOD; test: as above; conditions: shRNA

ATCAGTGATGTTGAAGTCCTGT was tested. Which sensor-assay potency score (higher = more potent) did it give?
The sensor-assay potency score (higher = more potent) was 0.164.

For TATACTGCACTCCTCACACGTC, which sensor-assay potency score (higher = more potent) is on record?
Its sensor-assay potency score (higher = more potent) is -0.701.

TAGACTAGGTCATAGTTTCCAG was tested. Which sensor-assay potency score (higher = more potent) did it give?
The sensor-assay potency score (higher = more potent) was -0.219.

TAGAGCACTGACCATTGGCTGT was tested. Which sensor-assay potency score (higher = more potent) did it give?
Its sensor-assay potency score (higher = more potent) is -0.936.

With TTGCAGTCCTCGTCTATACTGC as the sequence, how does the sensor-assay potency score (higher = more potent) read?
Its sensor-assay potency score (higher = more potent) is -0.687.

With TCGATTTGCAGTCCTCGTCTAT as the sequence, how does the sensor-assay potency score (higher = more potent) read?
Its sensor-assay potency score (higher = more potent) is -0.657.

For TTCCTCGTCAACACTGTCCCAC, which sensor-assay potency score (higher = more potent) is on record?
Its sensor-assay potency score (higher = more potent) is 0.0538.

TAGTTGAGTCTCTAGTGTGTGG was tested. Which sensor-assay potency score (higher = more potent) did it give?
The sensor-assay potency score (higher = more potent) was -0.521.

For TTTCATTCCTCGTCAACACTGT, which sensor-assay potency score (higher = more potent) is on record?
The sensor-assay potency score (higher = more potent) was 0.582.

TTGCACTTTTCATTCATGGTGT was tested. Which sensor-assay potency score (higher = more potent) did it give?
Its sensor-assay potency score (higher = more potent) is 0.244.

With TTGAAGTCCTGTTTGCACTGGC as the sequence, how does the sensor-assay potency score (higher = more potent) read?
The sensor-assay potency score (higher = more potent) was 0.829.

With TTGTAGACGTAGTAGCCGCCGG as the sequence, how does the sensor-assay potency score (higher = more potent) read?
Its sensor-assay potency score (higher = more potent) is -1.04.

molecular target: UNC5A; test: as above; conditions: shRNA

With TTAAGGGACAGCTTCGGCCGGG as the sequence, how does the sensor-assay potency score (higher = more potent) read?
Its sensor-assay potency score (higher = more potent) is -0.139.

TAGGCCTTCTGACTCTTGGTGG was tested. Which sensor-assay potency score (higher = more potent) did it give?
Its sensor-assay potency score (higher = more potent) is -0.43.

For TCTCATAGATCTTCCCTCGGGG, which sensor-assay potency score (higher = more potent) is on record?
Its sensor-assay potency score (higher = more potent) is -0.279.

Which sensor-assay potency score (higher = more potent) does the source give for TTGCACTTGAAGAAGATCTGCG here?
The sensor-assay potency score (higher = more potent) was 0.732.

How did the sensor-assay potency score (higher = more potent) turn out when TTACTCTTCCACAGGGAGCTGG was run?
Its sensor-assay potency score (higher = more potent) is -0.541.

Which sensor-assay potency score (higher = more potent) does the source give for TTGAAGTTGATGCTGAAGCTCT here?
The sensor-assay potency score (higher = more potent) was -0.155.

TAGATCTCATAGATCTTCCCTC was tested. Which sensor-assay potency score (higher = more potent) did it give?
Its sensor-assay potency score (higher = more potent) is -0.268.

For TTGAGGATCATGGCTGTGGGGC, which sensor-assay potency score (higher = more potent) is on record?
The sensor-assay potency score (higher = more potent) was -1.23.

For TTGGTGAGCTGGAACTTGGGGC, which sensor-assay potency score (higher = more potent) is on record?
Its sensor-assay potency score (higher = more potent) is -0.337.

With TAGACGATGACAGCAGCGGAGG as the sequence, how does the sensor-assay potency score (higher = more potent) read?
Its sensor-assay potency score (higher = more potent) is -1.55.

For TTGAAGAAGATCTGCGTGGCGG, which sensor-assay potency score (higher = more potent) is on record?
Its sensor-assay potency score (higher = more potent) is -0.341.

Which sensor-assay potency score (higher = more potent) does the source give for TTGATGCTGAAGCTCTGCCCGT here?
Its sensor-assay potency score (higher = more potent) is -1.2.
